The list is not random: actives were taken first. Their share in the collection is about 1.2%.
NS1 inh: blocks influenza NS1 protein function; AID 2326; Potency, µM (doses to about 46.1 µM), for inactives: top-dose activity, positive = more growth; actives 0.4% (n = 270,000); calls by dose curve; note: actives are rising curves; nearly all actives have a fitted effect of over 50% in size
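Growth recovery, yeast-based: influenza A NS1 expressed in S. cerevisiae causes slow growth, and suppressors are detected by OD600. The parent strain without NS1 is used as positive control.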
Giardia FBPA inh-1: Giardia lamblia aldolase inhibition. Potency, µM (highest dose often 59.6 µM), inactives show at the top dose activity, negative = inhibition, most hits filed as inhibitors. purified Giardia FBPA. actives 0.71% (n = 290,000). A8B2U2; note: % is set by controls: 0 for no effect and ±100 for the full control effect; nearly all actives have a fitted effect of over 55% in size
Target sequence (A8B2U2 whole entry, looked up): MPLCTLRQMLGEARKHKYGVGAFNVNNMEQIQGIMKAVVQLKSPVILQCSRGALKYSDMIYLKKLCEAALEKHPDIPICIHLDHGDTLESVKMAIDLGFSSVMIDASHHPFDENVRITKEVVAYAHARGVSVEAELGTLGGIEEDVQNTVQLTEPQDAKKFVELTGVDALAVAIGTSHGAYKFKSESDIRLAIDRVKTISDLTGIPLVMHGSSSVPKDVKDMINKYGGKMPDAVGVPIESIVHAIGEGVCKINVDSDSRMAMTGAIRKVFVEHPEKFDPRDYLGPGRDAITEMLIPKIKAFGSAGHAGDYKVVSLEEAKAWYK
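Giardia FBPA (40 nM reagent) was preincubated 10 min at RT with compound (up to 57.5 uM final), then substrate plus GAPDH/TPI/NAD/arsenate coupling system with diaphorase/resazurin was added; resorufin fluorescence (525/598 nm) was read after 20 min.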
AMA1-RON2 inh: disrupts binding of P. falciparum AMA1 to RON2; Potency, µM (doses to about 58.2 µM), without a hit: at the highest dose activity change, negative = inhibition, hits mostly inhibitors; actives 0.2% (n = 360,000); AlphaScreen AMA1-biotinylated RON2 peptide binding;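 note: 0% = vehicle wells and -100% = peptide control; nearly all actives have a fitted effect of over 45% in size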
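AMA1 (3D7) with his tag at 25 nM final met compounds first, then biotinylated RON2 peptide at 25 nM; detection used donor plus acceptor beads, 10 µg/mL apiece, read by AlphaScreen after 30 min at room temperature.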
Tb PYK inh: T. brucei pyruvate kinase inhibition; actives 0.12% (n = 410,000); Q57TT1; TbPYK enzyme, Kinase-Glo Plus ATP luminescence, 45 min; Potency, µM (highest dose often 76.8 µM), for the others: top-dose activity, negative = inhibition, actives largely listed as inhibitors; note: % is set by controls: 0 for no effect and ±100 for the full control effect; nearly all actives have a fitted effect of over 50% in size
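Screened from lowest to highest concentration, compounds were pinned into TbPYK/substrate mixtures, and ADP (130 uM final) was added. Plates sat at room temperature for 45 min prior to Kinase-Glo Plus detection by luminescence.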
LmPK inhibitor: inhibitors of Leishmania mexicana pyruvate kinase. purified LmPK, Kinase-Glo ATP luminescence, 1 h. Potency, µM (highest dose often 57.5 µM), for inactives: top-dose activity change, negative = inhibition, most hits filed as inhibitors. AID 1721. actives 0.37% (n = 290,000); note: % is set by controls: 0 for no effect and ±100 for the full control effect
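Pyruvate kinase activity monitored as ATP production (luciferase luminescence). Conditions: 0.1 nM enzyme, 0.5 mM PEP, 0.1 mM ADP, 1 h, RT; normalized against uninhibited and no-enzyme wells.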
Giardia growth: Giardia lamblia growth inhibition; Giardia lamblia trophozoite growth inhibition; actives 5% (n = 1,500); shares compounds with Giardia FBPA inh-1; Potency, µM (top dose mostly 57.5 µM), for the others: top-dose activity change, negative = inhibition, most hits filed as inhibitors; AID 2785;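 note: trophozoites exposed to compound for 48 h at 37 °C; % is set by controls: 0 for no effect and ±100 for the full control effect; nearly all actives have a fitted effect of over 70% in size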
Mammal cell tox: toxic to mammalian cells in Giardia aldolase counter-screen; shares compounds with Giardia FBPA inh-1; mammalian cell viability counter-screen, qHTS; Potency, µM (top dose mostly 57.5 µM), for the others: at the top dose viability change, negative = toxicity, actives largely listed as inhibitors; actives 4% (n = 1,500);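 note: Chinese hamster ovary cells used as mammalian cytotoxicity surrogate; viability measured as cellular ATP by luminescence; compound exposure lasted 48 h before reading; % is set by controls: 0 for no effect and ±100 for the full control effect; nearly all actives have a fitted effect of over 60% in size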
Giardia FBPA inh-2: confirmation of Giardia fructose-bisphosphate aldolase inhibitors | purified Giardia aldolase enzyme activity, qHTS | actives 5% (n = 1,500) | shares compounds with Giardia FBPA inh-1 | AID 2787 | Potency, µM (top dose mostly 57.5 µM), inactives show at the top dose activity change, negative = inhibition, most hits filed as inhibitors; note: % is set by controls: 0 for no effect and ±100 for the full control effect; nearly all actives have a fitted effect of over 45% in size
Rabbit FBPA inh: rabbit FBP aldolase inhibition by Giardia aldolase hits. Potency, µM (top dose mostly 57.5 µM), for the others: at the highest dose activity, negative = inhibition, most hits filed as inhibitors. actives 4% (n = 1,500). Rabbit muscle FBPA enzyme inhibition, selectivity counter-screen. AID 2794. shares compounds with Giardia FBPA inh-1; note: % is set by controls: 0 for no effect and ±100 for the full control effect; nearly all actives have a fitted effect of over 60% in size
GAPDH coupling: GAPDH inhibition flagged for Giardia aldolase hits; shares compounds with Giardia FBPA inh-1; GAPDH coupling enzyme counterscreen, biochemical, qHTS; Potency, µM (series often up to 57.5 µM), for the others: at the highest dose activity change, negative = inhibition, hits mostly inhibitors; actives 6% (n = 1,500); note: % is set by controls: 0 for no effect and ±100 for the full control effect; nearly all actives have a fitted effect of over 55% in size
Active calls of the source: *; ? = inconclusive; · = no result shown; [ ] = dose if it differs, or a comment. Unless noted, calls come from the whole dose curve; as a rule, active = well fitted curve in the direction sought with a large enough effect; inconclusive = small, poorly fitted or top-dose-only effect, or another doubt; inactive = no such curve, though single readings can be large; an effect the other way counts as inactive or inconclusive. Potency is the fitted concentration of half-maximal effect.

SMILES | NS1 inh | Giardia FBPA inh-1 | AMA1-RON2 inh | Tb PYK inh | LmPK inhibitor | Giardia growth | Mammal cell tox | Giardia FBPA inh-2 | Rabbit FBPA inh | GAPDH coupling
O=C(Nc1nnc(-c2ccco2)o1)c1ccc(N2C(=O)CCC2=O)cc1 | · | 18µM* | 34% | -3% | 0% | 60% | 18% | 8% | 3% | 4%
Cn1c(=S)c2[nH]c(SCCN)nc2n(C)c1=O | · | · | 79% | -11% | · | · | · | · | · | ·
Nc1c(N=Nc2ccc(-c3ccc(N=Nc4cc(S(=O)(=O)O)c5ccccc5c4N)cc3)cc2)cc(S(=O)(=O)O)c2ccccc12 | · | -8% | · | -5% | · | · | · | · | · | ·
OC[C@H]1OC(O)[C@H](O)[C@@H](O)[C@@H]1O (stereo partly specified) | · | -2% | · | · | · | · | · | · | · | ·
Cc1cc(N2CCN(C)CC2)nc2ccc(NC(=O)Nc3cccc(Cl)c3)cc12 | · | · | · | -1% | · | · | · | · | · | ·
O=c1c2cn[nH]c2[nH]c(=S)n1-c1ccccc1F | -7% | 7.1µM* | 0% | ? | -1% | 2%[38.3 µM] | -2% | -3% | -6% | -1%
CCOCCCNC(=O)c1c[nH]c2ccc(S(=O)(=O)Nc3cccc(Cl)c3C)cc2c1=O | · | · | · | 1% | · | · | · | · | · | ·
N/C(=N\NC(=O)Nc1ccccc1)c1ccccn1 | 7% | 20µM* | -12% | 0% | -1% | -10%[10.4 µM] | -1% | -7% | 5% | -1%
COc1cccc2c1CCC1CC(=O)CC[C@@]21C (stereo partly specified) | · | 4% | · | · | · | · | · | · | · | ·
CC(C)(C)N=Cc1c(O)ccc2oc3c(c12)CCCC3 | -57% | 3% | 0% | 1% | 3% | · | · | · | · | ·
CC1CN(CCOCCOc2ccccc2-c2ccccc2)CC(C)O1 (stereo unspecified) | -14% | 11µM* | 14µM* | 25% | 5% | -8%[10.4 µM] | -1% | 1% | 1% | 10%
